Eight compounds from PubChem BioAssay can be followed below.

SMILES strings stand for the structures. Active and inactive are the calls of the source.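 The calls were made as follows, unless noted: active = inhibition above 20% together with a positive visual image hit; inconclusive = visual image hit but inhibition not above 20%; inactive = no visual image hit.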

In general, inhibition refers to the relative decrease from the control value, in per cent.

Assay [1] in a line: inhibitors of TNFa-induced NFkB p65 translocation, primary screen, imaging, HUVEC, MLSMR starter and 10KST1 sets (AID 438).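 Also: compound added about 3h40 before a 20 min TNFalpha stimulation.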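 As to inhibition: signal is the nuclear over cytoplasmic p65 intensity ratio per well.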 Particulars: HUVEC TNFa-induced p65 nuclear translocation; cell count: measured here: nuclei count (cytotoxicity indicator), at 2.08 µM; inhibition: at 2 µM, stronger effect = higher value, 0% TNFa-plus-vehicle, 100% no-TNFa wells.
Assay [2] in a line: endothelial E-selectin expression blockers – imaging, HUVEC, immunofluorescence, MLSMR starter and 10KST1 sets, primary screen (AID 487;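 active = visually confirmed hit in the image check and inhibition above 20%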;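 as to inhibition: signal is fraction of cell area covered by stained E-selectin grains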;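 as to nuclei count: 100% = median nuclei count of all wells on the same plate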). Particulars: HUVEC TNFalpha-induced E-selectin immunofluorescence imaging, at 2 µM; inhibition: stronger effect = higher value; nuclei count: measured here: cell number, toxicity.
The nature of assay [3]: Primary imaging screen for DUSP6 inhibitors that restore phospho-Erk in transfected HeLa cells, chemical complementation (AID 609;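 active = compounds giving at least 50% inhibition in the cell-based MKP-3 phosphatase rescue imaging test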;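 as to inhibition: phospho-Erk level distribution per well compared with pooled transfected vehicle control wells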). Particulars: HeLa MKP-3 transfected, phospho-Erk imaging KS statistic, at 10 µM, cells stimulated with TPA for 15 min.
The target in assay [4] is Dual specificity protein phosphatase 6 (Homo sapiens) (UniProt Q16828). The assay is described as above. Conditions: HeLa MKP-3 transfected, phospho-Erk imaging KS statistic; at 10 µM; stronger effect = higher value; cells stimulated with TPA for 15 min.
In assay [5] the target is Voltage-gated potassium channel subunit beta-2 (Rattus norvegicus) (UniProt P62483). Nature of the assay: inhibitors of rat Kvbeta2 reductase activity – biochemical, NADPH fluorescence, primary screen (AID 622;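 active = fluorescence slope higher than the sample average by over 3 SD, cut at about -0.22 in these data, passing the limit was not always enough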;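 also: slope of raw intensity against log time taken from 70 to 1610 s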). Particulars: recombinant KvBeta, 4-cyanobenzaldehyde reduction, at 10 µM, stronger effect = higher value.
For assay [6] the target is unchanged. Kind of assay: enhancers of rat Kvbeta2 NADPH turnover – biochemical, NADPH fluorescence, primary screen (AID 623;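 active = NADPH fluorescence slope more negative than the mean of all samples by about 3 SD, 99.7% confidence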;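 also: fluorescence intensity change per second fitted from 20 to 320 s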). Conditions: Recombinant KvBeta, NADPH fluorescence decrease slope, 10 min; at 10 µM; stronger effect = lower value.
Assay [7] deals with Alpha-2C adrenergic receptor (Homo sapiens) (UniProt P18825). Nature of the assay: compounds altering alpha2C-coupled GIRK flux – cell-based, HEK293 alpha2C/GIRK1/2, thallium flux, primary screen (AID 624;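 active = fluorescence slope after compound addition differing from the mean of all screened samples at 99.7% confidence, in either direction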;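 also: slope of fluorescence ratio to pre-addition baseline per second over 15 to 24 s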). Particulars: thallium flux BTC fluorescence, at 10 µM, actives lie on both sides.
A short description of assay [8]: loss of swimming-algae plug formation – whole organism, Chlamydomonas reinhardtii, WT vs cilia-less mutant, absorbance, 96-well, primary screen (AID 463189;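 active = inhibition at or above 50% relative to wild type and mutant plate controls; inactive = inhibition below 50%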;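 also: 0% = wild type cc124 cells in DMSO and 100% = ciliumless bld1 mutant cells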). Conditions: Chlamydomonas reinhardtii gravitaxis, OD600 absorbance, 2 days; at 10 µM; stronger effect = higher value.
Where [9] appears, read: measured here: cell density z-score.
The mark [10] stands for this setting: measured here: nuclear c-Myc green intensity z-score.
The mark [11] stands for this setting: measured here: nuclear pErk red intensity z-score, stronger effect = higher value.

Sequence of Dual specificity protein phosphatase 6 (Homo sapiens) (Q16828 whole entry, looked up): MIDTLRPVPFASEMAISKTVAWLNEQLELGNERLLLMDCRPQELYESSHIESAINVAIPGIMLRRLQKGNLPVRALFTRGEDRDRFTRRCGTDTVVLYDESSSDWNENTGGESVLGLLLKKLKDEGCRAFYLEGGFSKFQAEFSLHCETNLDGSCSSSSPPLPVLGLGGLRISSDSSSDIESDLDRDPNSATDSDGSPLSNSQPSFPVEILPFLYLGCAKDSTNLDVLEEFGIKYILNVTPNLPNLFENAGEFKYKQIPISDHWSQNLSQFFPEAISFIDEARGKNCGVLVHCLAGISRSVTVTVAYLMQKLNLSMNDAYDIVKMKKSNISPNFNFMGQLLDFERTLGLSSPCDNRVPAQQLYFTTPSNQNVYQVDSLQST
Sequence of Alpha-2C adrenergic receptor (Homo sapiens) (P18825 whole entry, looked up): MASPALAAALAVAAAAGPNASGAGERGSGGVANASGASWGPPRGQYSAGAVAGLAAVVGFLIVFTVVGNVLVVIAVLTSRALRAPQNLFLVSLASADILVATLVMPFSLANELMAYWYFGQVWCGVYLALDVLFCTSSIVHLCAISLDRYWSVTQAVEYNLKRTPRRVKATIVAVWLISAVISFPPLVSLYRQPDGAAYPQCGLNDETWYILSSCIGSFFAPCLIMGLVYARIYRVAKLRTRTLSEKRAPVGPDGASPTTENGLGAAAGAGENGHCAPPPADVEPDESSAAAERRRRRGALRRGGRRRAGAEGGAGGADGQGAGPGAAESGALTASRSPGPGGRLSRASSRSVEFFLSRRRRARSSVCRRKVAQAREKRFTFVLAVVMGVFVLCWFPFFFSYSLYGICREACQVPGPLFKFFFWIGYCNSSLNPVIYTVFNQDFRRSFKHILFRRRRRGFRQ
Sequence of Voltage-gated potassium channel subunit beta-2 (Rattus norvegicus) (P62483 whole entry, looked up): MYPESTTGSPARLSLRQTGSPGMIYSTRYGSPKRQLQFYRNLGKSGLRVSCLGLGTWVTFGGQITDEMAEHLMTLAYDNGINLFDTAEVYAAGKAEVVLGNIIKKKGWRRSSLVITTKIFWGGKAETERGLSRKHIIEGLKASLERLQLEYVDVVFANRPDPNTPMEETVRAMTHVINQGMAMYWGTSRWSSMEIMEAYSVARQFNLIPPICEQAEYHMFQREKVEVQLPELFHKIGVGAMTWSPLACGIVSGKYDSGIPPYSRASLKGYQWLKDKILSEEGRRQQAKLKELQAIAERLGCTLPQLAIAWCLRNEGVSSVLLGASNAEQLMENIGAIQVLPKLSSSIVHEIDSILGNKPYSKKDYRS

As to `COc1ccccc1-c1cc(-c2cc(Cl)ccc2O)n[nH]1`, in assay [1], the cell count is 259. The inhibition in assay [1] is -13% (inactive); in assay [2] it was -9.5% (inactive); in assay [4] it was 7.01% (inactive); in assay [8] it was -19.8% (inactive). This compound also yielded a nuclei count in assay [2] of 129%. Further, the z-score was 1.7 in assay [3] (setting [9]), -0.531 in assay [3] (setting [10]) and -0.306 in assay [3] (setting [11]). In addition, the fluorescence slope in assay [5] was -0.453 (inactive). Moreover, the NADPH fluorescence slope in assay [6] was -1.7e-05 (inactive). Also, the slope in assay [7] is 0.0086 (inactive).

As for `Cc1ccc2cc(CN(C(=O)c3ccco3)c3ccccc3)c(=O)[nH]c2c1`, the cell count in assay [1] came to 312. The inhibition in assay [1] was -4.2% (inactive); in assay [2] it was -134% (inactive); in assay [4] it was 19.3% (inactive); in assay [8], 33.7% (inactive). The nuclei count in assay [2] worked out at 163%. Also, the z-score in assay [3] (setting [9]) was 1.52; in assay [3] (setting [10]), -0.685; in assay [3] (setting [11]), -0.563. Besides, in assay [5], the fluorescence slope is -0.412 (inactive). In assay [6], the NADPH fluorescence slope was -4.7e-05 (inactive). Moreover, the slope in assay [7] was 0.0072 (inactive).

Consider `CC(C)c1nc2n[nH]c(N)c2c2c1CCC2`, for which the cell count in assay [1] was 359. For the same compound, the inhibition in assay [1] was -3.7% (inactive); in assay [2], -74.3% (inactive); in assay [4] it was 5.26% (inactive); in assay [8], 2.52% (inactive). This compound yielded a nuclei count in assay [2] of 148%. Further, the z-score is 0.678 in assay [3] (setting [9]), -1.06 in assay [3] (setting [10]) and 0.961 in assay [3] (setting [11]). Besides, the fluorescence slope in assay [5] was -0.409 (inactive). The NADPH fluorescence slope in assay [6] is -0.000125 (inactive). Besides, the slope in assay [7] is 0.007 (inactive).

For the compound `COc1ccc(NCc2cc3ccccc3[nH]c2=O)cc1`, in assay [1], the cell count came out at 254. In addition, the inhibition in assay [1] is -8.8% (inactive); in assay [2] it was -69.8% (inactive); in assay [4], -12.3% (inactive); in assay [8], 7.35% (inactive). Further, the nuclei count in assay [2] was 90%. Besides, the z-score in assay [3] (setting [9]) was -0.199; in assay [3] (setting [10]), -0.583; in assay [3] (setting [11]), 0.127. The fluorescence slope in assay [5] was -0.408 (inactive). Besides, the NADPH fluorescence slope in assay [6] was -3.2e-05 (inactive). Further, in assay [7], the slope is 0.00788 (inactive).

For `CC(C)Cc1nc2n[nH]c(N)c2c2c1CCC2`, the cell count in assay [1] was found to be 325. For the same compound, the inhibition in assay [1] is -3.7% (inactive); in assay [2], -87.6% (inactive); in assay [4] it was -1.75% (inactive); in assay [8], 8.43% (inactive). In addition, the nuclei count in assay [2] worked out at 149%. The figures for the z-score in assay [3] (setting [9]), in assay [3] (setting [10]) and in assay [3] (setting [11]) were 0.414, -0.778 and -0.647, respectively. The fluorescence slope in assay [5] was -0.43 (inactive). Further, in assay [6], the NADPH fluorescence slope is -8.3e-05 (inactive). Moreover, the slope in assay [7] was 0.0075 (inactive).

For `CCCSc1nc(C)c(CC(=O)O)c(=O)[nH]1`, the cell count in assay [1] worked out at 381. For the same compound, the inhibition in assay [1] is -7.9% (inactive); in assay [2], -71.2% (inactive); in assay [4], 1.75% (inactive); in assay [8], 21.4% (inactive). In assay [2], this compound registered a nuclei count of 190%. Moreover, the z-score is -2.53 in assay [3] (setting [9]), 0.0307 in assay [3] (setting [10]) and -0.67 in assay [3] (setting [11]). Moreover, the fluorescence slope in assay [5] was -0.45 (inactive). The NADPH fluorescence slope in assay [6] is -0.00012 (inactive). Also, the slope in assay [7] is 0.00515 (inactive).

With `COc1ccc(N/C=C(\C#N)c2nc3ccccc3n2C)c(OC)c1`, the cell count in assay [1] stood at 367. Further, the inhibition was -0.5% (inactive) in assay [1], -18% (inactive) in assay [2], 1.75% (inactive) in assay [4] and 1.37% (inactive) in assay [8]. This compound had a nuclei count in assay [2] of 138%. The z-score is -0.0541 in assay [3] (setting [9]), -0.725 in assay [3] (setting [10]) and 2.53 in assay [3] (setting [11]). The fluorescence slope in assay [5] is -0.426 (inactive). Further, the NADPH fluorescence slope in assay [6] is -0.000158 (inactive). The slope in assay [7] is 0.00463 (inactive).

In the case of `COc1cccc(/C(O)=C2/C(=O)C(=O)N(CCN(C)C)C2c2ccc(Br)cc2)c1` (stereo unspecified), the cell count in assay [1] is 321. In addition, the inhibition in assay [1] is 18.1% (inactive); in assay [2] it was 14.2% (inactive); in assay [4] it was -12.3% (inactive); in assay [8] it was 28.7% (inactive). Also, the nuclei count in assay [2] was 102%. In addition, the z-score in assay [3] (setting [9]) was 0.101; in assay [3] (setting [10]), 1.46; in assay [3] (setting [11]), -0.618. Moreover, the fluorescence slope in assay [5] was -0.456 (inactive). In assay [6], the NADPH fluorescence slope is 7.9e-06 (inactive). Also, the slope in assay [7] is 0.00697 (inactive).
